Data as given in PMC11062922 (Nature Chemical Biology, 2023).

What follows are molecules tested on CAMK2B. Conditions: read-out: apparent Kd; compound concentrations:100 nM and 1000 nM (sheet 'Samples'); n = 1.
Parameters: species or system human, MV4-11 + K-562 + COLO205 + SK-N-BE2 + OVCAR-8

SMILES | potency estimated from few doses [nM]
FC(F)(F)c1ccccc1-c1cc(-c2c[nH]nc2-c2ccccn2)ccn1 [GW679396X] | 628
COc1cc2ncnc(Nc3cccc(Br)c3)c2cc1OC.Cl [GI230329A] | 405
C[C@@H]1CCN(C(=O)CO)C[C@@H]1N(C)c1ncnc2[nH]ccc12 [PFE-PKIS_34] | 563

These molecules were tested on CAMK4. Conditions: read-out: apparent Kd; compound concentrations:100 nM and 1000 nM (sheet 'Samples'); n = 1.
Parameters: species or system human, MV4-11 + K-562 + COLO205 + SK-N-BE2 + OVCAR-8

SMILES | potency estimated from few doses [nM]
Cl.Cn1cc(C2=C(c3cn(CCCN)c4ccccc34)C(=O)NC2=O)c2ccccc21 [RO0317549-002] | 1430
FC(F)(F)c1cc(Nc2nccc(-c3c(-c4ccc(Cl)cc4)nn4ncccc34)n2)ccc1Cl [GW829351X] | 2170
O=C(Nc1n[nH]c2nc(-c3nccs3)c(Br)cc12)C1CC1 [SB-742251] | 1800

These molecules were tested on CDC42BPB. Conditions: read-out: apparent Kd; compound concentrations:100 nM and 1000 nM (sheet 'Samples'); n = 1.
Parameters: species or system human, MV4-11 + K-562 + COLO205 + SK-N-BE2 + OVCAR-8

SMILES | potency estimated from few doses [nM]
COc1ccc(C[C@@H](CN)NC(=O)c2cc(Br)c(-c3ccnc4[nH]ccc34)s2)cc1.COc1ccc(C[C@@H](CN)NC(=O)c2cc(Br)c(-c3ccnc4[nH]ccc34)s2)cc1.Cl.Cl [GSK1389063A] | 80.7
Cl.Cl.NC[C@H](Cc1ccc(C(F)(F)F)cc1)NC(=O)c1cc(Br)c(-c2ccnc3[nH]ccc23)s1.NC[C@H](Cc1ccc(C(F)(F)F)cc1)NC(=O)c1cc(Br)c(-c2ccnc3[nH]ccc23)s1 [GSK1487252A] | 2460
CCn1c(-c2nonc2N)nc2cncc(CNC3CCNCC3)c21 [SB-747651A] | 1900

These molecules were tested on CDC42BPG. Conditions: read-out: apparent Kd; compound concentrations:100 nM and 1000 nM (sheet 'Samples'); n = 1.
Parameters: species or system human, MV4-11 + K-562 + COLO205 + SK-N-BE2 + OVCAR-8

SMILES | potency estimated from few doses [nM]
COc1ccc(C[C@@H](CN)NC(=O)c2cc(Br)c(-c3ccnc4[nH]ccc34)s2)cc1.COc1ccc(C[C@@H](CN)NC(=O)c2cc(Br)c(-c3ccnc4[nH]ccc34)s2)cc1.Cl.Cl [GSK1389063A] | 21.2
O=C(Nc1n[nH]c2nc(-c3ccccc3)c(Br)cc12)C1CC1 [SB-708998] | 1880
O=C(Nc1n[nH]c2nc(-c3ccccc3)ccc12)C1CC1 [SB-708999] | 1760
CS(=O)(=O)CCNCc1ccc(-c2ccc3ncnc(Nc4ccc(OCc5cccc(C(F)(F)F)c5)cc4)c3c2)o1.Cl [GW567808A] | 1820
COc1cc2ncn(-c3cc(O[C@@H](C)c4ccccc4Cl)c(C(N)=O)s3)c2cc1OC [GSK237700A] | 2140
